CHX counter: Cycloheximide Counterscreen for Small Molecule Inhibitors of Shiga Toxin | cell reporter, cycloheximide protein synthesis inhibition counterscreen | max response, % | actives 12% (n = 300,000); in the data active = max response mostly above about 13%, no sharp cut-off; inactive = mostly below about 14%; note: read at 38.3 µM for the half of the compounds with a filed dose; 0% is about no effect
Pf growth 48h: Primary qHTS for delayed death inhibitors of the malarial parasite plastid, 48 hour incubation | P. falciparum luciferase growth in erythrocytes, 48 h | Potency, µM (highest dose often 28.7 µM), without a hit: top-dose activity change, negative = inhibition, usual class: inhibitors | actives 5.9% (n = 310,000); note: potency is the fitted concentration of half-maximal effect; % is set by controls: 0 for no effect and ±100 for the full control effect
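A one-generation exposure of luciferase-tagged malaria parasites in RPMI 1640/Albumax erythrocyte culture, 37 C and 5% CO2. Inhibition is inferred from decreased luminescence after adding detection reagent.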
NS1 inh: qHTS Assay for Inhibitors of Influenza NS1 Protein Function | Potency, µM (highest dose often 46.1 µM), for the others: top-dose activity, positive = more growth | actives 0.4% (n = 270,000); calls by dose curve; note: potency is the fitted concentration of half-maximal effect; actives are rising curves; nearly all actives have a fitted effect of over 50% in size
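A cell-based growth assay was used: compounds that relieve NS1-induced slow growth of budding yeast raise OD600. Assay medium was yeast nitrogen base with ammonium sulphate and -URA supplement, pH 6.0, with 2% galactose.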
Sm TGR block: qHTS Assay for the Inhibitors of Schistosoma Mansoni Peroxiredoxins; Schistosoma mansoni thioredoxin glutathione reductase (TGR), Q962Y6; purified TGR, DTNB reduction, TNB absorbance 405 nm; Potency, µM (highest dose often 114 µM), for inactives: at the highest dose activity change, negative = inhibition, usual class: inhibitors; actives 3% (n = 360,000); note: potency is the fitted concentration of half-maximal effect; % is set by controls: 0 for no effect and ±100 for the full control effect; nearly all actives have a fitted effect of over 60% in size
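TGR 20 nM + NADPH 100 uM (dispensed conc.), cpd preinc 15 min RT; start with NADPH (500 uM addition) then DTNB (15 mM addition). Kinetic TNB absorbance, 405 nm filter. Four-parameter Hill fit across titration.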
Shiga toxin inh: A qHTS for Small Molecule Inhibitors of Shiga Toxin. Vero cells, Shiga toxin protein synthesis inhibition reporter. inhibition, % at 38.7 µM. actives 9.2% (n = 290,000). AID 2315, 2010; in the data active = inhibition mostly above about 28%, no sharp cut-off; inactive = mostly below about 43%; note: 0% is about no effect
Pf growth 96h: Primary qHTS for delayed death inhibitors of the malarial parasite plastid, 96 hour incubation | actives 6.9% (n = 320,000) | AID 504834, 2011 | P. falciparum luciferase reporter growth, 96 h | Potency, µM (series often up to 28.7 µM), for the others: at the top dose activity change, negative = inhibition, hits mostly inhibitors; note: potency is the fitted concentration of half-maximal effect; % is set by controls: 0 for no effect and ±100 for the full control effect
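Readout is luminescence from an integrated firefly luciferase in P. falciparum. Red cells, 2% hematocrit and 0.05% parasitemia final, were cultured with compound through two parasite generations (96 hours) at 37 C, 5% CO2.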
Numbers without * were called inactive; ? = inconclusive; . = no result shown; + = active, no number; [ ] = remark or other dose. Most compounds without a hit are left out; they make up all but 21% or so of the library. Unless noted, calls come from the whole dose curve; as a rule, active = well fitted curve in the direction sought with a large enough effect; inconclusive = small, poorly fitted or top-dose-only effect, or another doubt; inactive = no such curve, though single readings can be large; an effect the other way counts as inactive or inconclusive.

SMILES | CHX counter | Pf growth 48h | NS1 inh | Sm TGR block | Shiga toxin inh | Pf growth 96h
COc1ccc(N(C)S(=O)(=O)c2cccc(C(=O)Nc3nc(C)cs3)c2)cc1 | . | 13.1µM* | . | -1.3% | . | ?
c1ccc(-c2noc(C34CC5CC(CC(C5)C3)C4)n2)nc1 | 33.7* | ? | 1.5% | -21.7% | 99.7* | -0.9%
Cc1nc2c(N=Nc3ccccc3F)c(N)nn2c(N)c1C#N | 16.5* | 52.9% | -3.8% | . | 7.7 | 41.6%
COc1ccc(-c2cn3nc(SCC(=O)Nc4ccccc4F)ccc3n2)cc1 | . | . | . | -1.9% | . | .
Cc1c(C(=O)OC2CCCC2)[nH]c2c1C(=O)CC(c1ccc(Cl)cc1)C2 (stereo unspecified) | . | . | . | -1.6% | . | .
O=C(Cn1nnc2ccccc21)OCc1ccccc1 | 10.1 | -0.3% | . | -0.5% | -2.3 | ?
Cc1ccc(NC(=O)CSc2nnc(C)c(=O)[nH]2)cc1 | . | . | . | 5.9% | . | .
Cc1nn(-c2ccccc2)c(-c2ccccc2[N+](=O)[O-])c1C(=O)O | -1.5 | 50.3% | 5.0% | 0.3% | -8.1 | 17.4%
COc1ccc(OC)c(NC(=O)Nc2ccc3c(c2)CCC3)c1 | 18.9* | -9.8% | -12.1% | 5.1% | 28.1* | -21.9%
O=C(CCC1CCCC1)Nc1cc(C(F)(F)F)ccc1N1CCOCC1 | . | 11.7µM* | . | 5.8% | . | 13.1µM*
COCCCNC(=O)c1cc2c(=O)oc3ccc(C)cc3c2s1 | . | . | . | -13.3% | . | .
COc1cccc(Nc2nnc(SCN3C(=O)c4ccccc4C3=O)s2)c1 | 5.8 | 62.9% | 1.6% | 6.2% | 2.7 | 139.7%
COc1ccc(CNC(=O)c2ccc(C(C)C)cc2)cc1 | 46.3* | 87.0% | -5.0% | 0.3% | 157.4* | 23.1%
CC(=O)Nc1ccc(NC(=O)c2cc(CN3CCCC3)on2)cc1 | . | . | . | -6.0% | . | .
Cc1ccc(C)c(S(=O)(=O)Nc2ccc(C(=O)NCCc3ccccn3)cc2)c1 | -3.2 | 4.6% | -5.8% | 1.4% | 31.5 | ?
COc1ccc2[nH]c(-c3ccc(F)cc3F)cc(=O)c2c1 | 26.5* | . | . | . | + | .
Cc1cc(N2CCN(C)CC2)nc2ccc(NC(=S)NCCN3CCc4ccccc4C3)cc12 | -3.0 | 9.28µM* | -2.9% | -16.3% | -2.7 | ?
Cc1c(C(=O)Oc2ccc(-c3cnc4ccccc4n3)cc2)cccc1[N+](=O)[O-] | 37.3* | 73.4% | -9.7% | 19.3% | 94.9* | 219.8%
COc1ccc(OC)c(-c2cnc(OC(C)(C)C)nc2OC(C)(C)C)c1 | -1.9 | 11.7µM* | 3.2% | 1.2% | -11.0 | 10.4µM*
Cc1cc[n+](CC(=O)c2ccc(NC(=O)c3ccccc3)cc2)c2ccccc12 | 8.9 | 1.65µM* | -0.6% | -0.6% | 11.0 | ?
CCN(CC)CCNC(=O)C(C)c1nn(CC)c(=O)c2ccccc12 (stereo unspecified) | -3.4 | -3.5% | 1.4% | -10.4% | 2.7 | ?
COc1ccc(-c2cn3c(n2)sc2cc(C(=O)NCC(C)c4ccccc4)ccc23)cc1 (stereo unspecified) | . | . | . | 79.4µM* | . | .
O=C(Nc1nnc(-c2ccccc2Cl)o1)c1cc2cc([N+](=O)[O-])ccc2s1 | -1.5 | 1.3% | 8.7% | 3.0% | -4.8 | 4.2%
CC(C)CC(=O)NC(c1ccccc1Cl)c1c(O)ccc2ccccc12 (stereo unspecified) | -2.4 | ? | 9.2% | -20.4% | -2.9 | -97.7%
Nc1nc(COc2ccc(F)cc2)nc(N2CCCCC2)n1 | 18.8* | 22.3% | . | -3.5% | -9.7 | 21.9%
SMILES | CHX counter | Pf growth 48h | NS1 inh | Sm TGR block | Shiga toxin inh | Pf growth 96h
O=C(Cn1cc(C(F)(F)F)cc(Cl)c1=O)NCc1ccc(Cl)cc1 | 11.2 | 12.1% | 17.3% | -8.7% | 22.4 | 5.7%
CC(=O)c1ccc(N2CCN(C(=O)C3CCN(S(=O)(=O)c4ccc(F)cc4)CC3)CC2)cc1 | . | ? | . | 9.7% | . | ?
CC(=O)c1cnc2cc(-c3cccc(Br)c3)nn2c1C | 38.6* | 129.9% | . | -5.5% | 91.2* | ?
CC(C)(C)OC(=O)CC[C@@H](C(=O)N1CCN(C(=O)OC(C)(C)C)CC1)n1cc(C(Cc2ccc(O)cc2)NC(=O)OC(C)(C)C)nn1 (stereo partly specified) | 0.8 | ? | -1.8% | -14.2% | 1.4 | 4.65µM*
O=C(NCCCN1CCOCC1)C(=O)NCc1ccccc1Cl | -1.7 | 9.7% | . | 1.1% | -21.0 | -27.6%
CN(Cc1ccccc1)C(=O)c1ccco1 | 11.2 | 16.6% | 2.2% | 0.8% | 25.1 | 11.7µM*
COc1cccc(-c2cc(C(=O)Nc3c(C)nn(Cc4ccccc4C)c3C)no2)c1 | 2.1 | 5.22µM* | -54.7% | -26.1% | -14.6 | 25.1%
CCN(CC)CCCNC(=O)c1nn(-c2ccc(OC)c(Cl)c2)c(=O)c2c1c1ccccc1n2C | . | . | . | 8.5% | . | .
COc1cc(CN(C(=O)COc2ccc(F)cc2)c2ccccn2)cc(OC)c1OC | . | . | . | -8.1% | . | .
O=C(Cc1ccccc1)n1nc(-c2ccco2)nc1SCc1ccccc1 | 27.9* | . | -72.4% | -17.6% | 41.8 | 28.4%
O=C(c1cccc([N+](=O)[O-])c1)c1ccc2c(c1)OCCOCCOCCOCCO2 | -1.4 | 58.4% | -7.6% | 3.0% | -15.0 | 127.8%
COc1ccc(NC2=C(Cl)C(=O)N(CCc3ccccc3)C2=O)c(OC)c1 | 73.0* | 19.1% | -3.6% | 5.9% | 58.7* | 46.9%
CC(C)c1ccc(NC(=O)CSc2nc(=O)n(Cc3cccnc3)c3c2CCC3)cc1 | . | . | . | -17.6% | . | .
NC(=S)N/N=C/C=C/c1ccccc1 | 9.8 | ? | -22.3% | -4.4% | -3.2 | ?
CCN(CC)c1ccc(NC(=O)CN2CCN(CC(=O)Nc3ccc(OC)cc3)CC2)cc1 | -2.2 | ? | -1.9% | -14.8% | -7.2 | 0.2%
O=C1NC(=O)N(Cc2ccccc2)C(=O)/C1=C/C=C/c1ccco1 | 5.5 | 0.0% | 1.1% | 6.31µM* | 19.6 | -1.3%
CC#CCN(Cc1ccco1)C(=O)C1CCC(=O)N(Cc2ccccc2F)C1 (stereo unspecified) | 31.5* | -4.8% | -4.4% | -27.3% | 29.4 | 0.0%
Cc1ncc(C23CC4CC(CC(C4)C2)C3)[nH]1 | -3.5 | -16.5% | -1.7% | -9.0% | -20.7 | 39.1%
COc1ccc(-c2noc(C3CCCN(S(=O)(=O)c4cccc(Cl)c4C)C3)n2)cc1OC (stereo unspecified) | 5.7 | 13.1µM* | 7.0% | 23.3% | 8.0 | ?
Cc1ccc(S(=O)(=O)NNC(=O)c2ccc(F)cc2)cc1 | -2.7 | 0.8% | -0.3% | 0.8% | -4.8 | -16.6%
CCn1c(C)nc2cc(C(=O)N=Nc3c(O)[nH]c4ccccc34)ccc21 | 2.2 | 13.0% | 21.6% | 0.6% | 6.3 | 30.0%
CC(C)c1cc(Nc2cccc(O)c2)cc(C(C)C)c1O | 10.3 | ? | -24.5% | 8.91µM* | 9.7 | 11.7µM*
CCOC1OC(=O)C(Cl)=C1Nc1ccc(C)cc1C (stereo unspecified) | -3.4 | ? | 5.9% | -20.3% | -8.9 | 2.33µM*
CC(C)N(C(=O)CSc1nc(Cc2ccccc2)nc2ccccc12)C(C)C | -2.7 | 10.4µM* | 9.2% | 3.4% | . | -1.6%
